From PubChem
HP1b binding inh: HP1-beta chromodomain-methylated histone interaction inhibition | P83916 | hit rate 0.56% among 390,000 | Potency, µM (highest dose often 114 µM), most hits filed as inhibitors | AlphaScreen HP1-beta / biotin-H3K9me3 peptide binding; note: nearly all actives have a fitted effect of over 70% in size
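Compound inhibition of the preformed complex between 50 nM HP1-beta and 50 nM biotinylated H3K9me3 peptide was read by AlphaScreen. Buffer was PBS pH 7.4 with 0.01% Tween-20. Incubations ran 30 min at room temperature, with 10 ug/mL donor/acceptor beads.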
Sfp inh: Sfp phosphopantetheinyl transferase inhibition. Biochemical Sfp PPTase activity, qHTS. Potency, µM, usual class: inhibitors. hit rate 3.5% among 310,000. AID 1490;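 note: the enzyme is Sfp with the accession as filed and its product quenches rhodamine fluorescence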
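After 15 min at room temperature with compound, 15 nM Sfp received 5 uM rhodamine-CoA plus 12.5 uM BHQ-2-ybbR (50 mM Hepes pH 7.6, 10 mM MgCl2). Rate came from the fluorescence difference over 30 min, ex 525/em 598 nm.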
G9a block: blocks human histone lysine methyltransferase G9a | G9a H3K9 monomethylation, AlphaScreen, 2 h | Potency, µM (doses to about 102 µM), most hits filed as inhibitors | hit rate 8.8% among 350,000 | AID 504332; note: nearly all actives have a fitted effect of over 75% in size
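Signal arises when biotinylated H3K9 peptide, once monomethylated, bridges streptavidin donor and antibody-captured acceptor beads. Enzyme at 20 nM was preincubated 15 min with test compounds; peptide 500 nM and SAM 20 uM then reacted for 2 h.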
BAZ2B inh: inhibitors of human BAZ2B bromodomain; Q9UIF8; Potency, µM (doses to about 114 µM), usual class: inhibitors; AID 504333; hit rate 4.4% among 360,000; AlphaScreen BAZ2B-H3K14Ac peptide displacement; note: nearly all actives have a fitted effect of over 60% in size
Target sequence (Q9UIF8 whole entry, looked up): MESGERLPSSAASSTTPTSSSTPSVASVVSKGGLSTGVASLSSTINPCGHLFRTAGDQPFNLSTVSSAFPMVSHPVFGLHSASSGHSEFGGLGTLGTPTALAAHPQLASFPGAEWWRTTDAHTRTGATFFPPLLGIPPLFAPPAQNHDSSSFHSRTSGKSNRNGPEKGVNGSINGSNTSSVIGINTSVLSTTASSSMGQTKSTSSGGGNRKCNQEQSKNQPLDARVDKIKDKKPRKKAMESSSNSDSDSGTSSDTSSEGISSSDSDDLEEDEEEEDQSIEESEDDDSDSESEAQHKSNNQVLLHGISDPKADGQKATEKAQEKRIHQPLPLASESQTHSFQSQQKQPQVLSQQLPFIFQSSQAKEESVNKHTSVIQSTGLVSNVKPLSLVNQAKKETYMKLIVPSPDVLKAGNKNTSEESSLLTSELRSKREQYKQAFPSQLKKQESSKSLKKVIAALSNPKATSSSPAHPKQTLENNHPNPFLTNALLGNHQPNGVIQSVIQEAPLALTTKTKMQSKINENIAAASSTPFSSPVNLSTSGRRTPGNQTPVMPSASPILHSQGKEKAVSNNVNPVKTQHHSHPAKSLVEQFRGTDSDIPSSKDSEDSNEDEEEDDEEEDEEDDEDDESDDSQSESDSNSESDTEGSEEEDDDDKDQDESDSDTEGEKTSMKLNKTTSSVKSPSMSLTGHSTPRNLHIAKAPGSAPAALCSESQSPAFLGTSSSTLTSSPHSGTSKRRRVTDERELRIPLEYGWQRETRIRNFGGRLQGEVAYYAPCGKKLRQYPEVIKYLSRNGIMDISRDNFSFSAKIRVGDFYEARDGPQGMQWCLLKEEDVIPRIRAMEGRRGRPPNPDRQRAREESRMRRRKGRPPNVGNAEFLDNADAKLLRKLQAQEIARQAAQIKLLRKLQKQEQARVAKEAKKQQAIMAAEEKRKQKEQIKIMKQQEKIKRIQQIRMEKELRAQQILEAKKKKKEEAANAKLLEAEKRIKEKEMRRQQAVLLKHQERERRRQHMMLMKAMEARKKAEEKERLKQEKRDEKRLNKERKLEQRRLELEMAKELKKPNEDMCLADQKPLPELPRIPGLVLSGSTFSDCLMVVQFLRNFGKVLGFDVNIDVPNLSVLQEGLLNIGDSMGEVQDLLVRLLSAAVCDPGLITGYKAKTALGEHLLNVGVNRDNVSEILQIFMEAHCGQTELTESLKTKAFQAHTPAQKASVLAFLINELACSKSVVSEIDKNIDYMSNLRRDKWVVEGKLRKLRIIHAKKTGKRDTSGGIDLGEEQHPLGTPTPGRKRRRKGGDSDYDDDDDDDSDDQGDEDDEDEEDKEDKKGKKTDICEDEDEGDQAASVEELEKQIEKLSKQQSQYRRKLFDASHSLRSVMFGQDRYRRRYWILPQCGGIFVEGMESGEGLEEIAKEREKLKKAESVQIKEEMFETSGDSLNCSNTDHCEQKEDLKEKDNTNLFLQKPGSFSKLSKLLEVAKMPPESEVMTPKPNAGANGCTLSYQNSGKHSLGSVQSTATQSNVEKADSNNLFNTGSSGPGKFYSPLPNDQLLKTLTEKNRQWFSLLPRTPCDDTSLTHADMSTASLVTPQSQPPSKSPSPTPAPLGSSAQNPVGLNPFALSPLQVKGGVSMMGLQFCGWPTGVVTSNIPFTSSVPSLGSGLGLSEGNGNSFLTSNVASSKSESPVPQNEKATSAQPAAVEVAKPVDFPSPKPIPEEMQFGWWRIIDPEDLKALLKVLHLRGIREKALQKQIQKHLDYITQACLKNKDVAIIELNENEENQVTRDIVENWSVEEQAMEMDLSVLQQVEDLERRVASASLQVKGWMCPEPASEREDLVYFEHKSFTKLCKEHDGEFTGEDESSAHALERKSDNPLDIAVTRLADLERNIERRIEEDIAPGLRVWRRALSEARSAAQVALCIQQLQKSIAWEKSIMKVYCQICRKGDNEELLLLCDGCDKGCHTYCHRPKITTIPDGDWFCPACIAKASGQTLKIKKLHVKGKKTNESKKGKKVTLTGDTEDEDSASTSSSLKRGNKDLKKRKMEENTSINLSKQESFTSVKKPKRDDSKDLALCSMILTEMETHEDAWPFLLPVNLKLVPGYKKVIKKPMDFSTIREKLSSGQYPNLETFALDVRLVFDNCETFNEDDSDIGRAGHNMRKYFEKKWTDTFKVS
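BAZ2B 50 nM plus b-H3(5-23)K14Ac 50 nM, PBS pH 7.4/0.01% Tween-20, 30 min RT; compound added (max 110 uM), 30 min RT; streptavidin donor/Ni-chelate acceptor beads 10 ug/mL final, 20 min dark; AlphaScreen read.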
PLK1 PBD block: inhibitors of human PLK1 polo-box domain binding; Plk1 PBD binding of FITC phosphopeptide, fluorescence polarization; Potency, µM, actives largely listed as inhibitors; hit rate 2.8% among 360,000; AID 720504; note: series mostly up to about 57 µM; nearly all actives have a fitted effect of over 65% in size
JMJD2A Tudor: blocks the human JMJD2A Tudor domain; Potency, µM (highest dose often 114 µM), actives largely listed as inhibitors; O75164; AID 504339; hit rate 4.4% among 390,000; AlphaScreen JMJD2A-Tudor / H3K4me3 peptide binding; note: nearly all actives have a fitted effect of over 50% in size
Hits are given with their value; . = inactive; ? = inconclusive; / = no result shown; [ ] = remark or other dose. An excerpt weighted towards active compounds, which were near 12% of everything screened. Calls come from the whole dose curve; as a rule, active = well fitted curve in the direction sought with a large enough effect; inconclusive = small, poorly fitted or top-dose-only effect, or another doubt; inactive = no such curve, though single readings can be large; an effect the other way counts as inactive or inconclusive.

SMILES	HP1b binding inh	Sfp inh	G9a block	BAZ2B inh	PLK1 PBD block	JMJD2A Tudor
N[C@H](Cn1ccc(=O)n(Cc2ccccc2C(=O)O)c1=O)C(=O)O	/	71µM	/	/	/	/
COc1ccc(-c2c(C)nn3c(N4CCN(c5cc(Cl)ccc5C)CC4)cc(C)nc23)cc1OC	.	/	.	.	/	.
COc1ccc(N2C(=NC(=O)C3CCCCC3)SC3CS(=O)(=O)CC32)cc1 (stereo not given)	.	.	.	.	.	.
CCOC(=O)c1c(CSC(=N)N)n(-c2ccccc2)c2cc(Br)c(OC(C)=O)cc12	.	?	50.1µM	?	.	?
CCOc1ccc(/C=N/OCC(=O)Nc2ccc(OCc3ccccc3)cc2)cc1OC	.	?	.	.	.	.
COc1ccc(C2C(C(=O)c3ccc(C)o3)=C(O)C(=O)N2Cc2ccco2)cc1OC (stereo not given)	.	44.7µM	/	?	.	.
CC(=O)Nc1ccc(S(=O)(=O)/N=C2/NC(=O)/C(=C\c3ccco3)S2)cc1	.	.	22µM	?	?	.[11.4 µM]
O=[N+]([O-])c1ccccc1CNC1CCCc2ccccc21 (stereo not given)	?	.	?	56.2µM	.	28.2µM
COc1cccc(-c2csc(N3CCN(C(=S)Nc4ccc(Cl)cc4)CC3)n2)c1	.	45µM	?	.	.	.
COc1cc(C(=O)N(CCCN(C)C)c2nc3c(OC)cccc3s2)cc(OC)c1OC	.	/	.	.	/	.
COc1ccccc1C1C2C(=O)N(c3ccccc3)C(=O)C2ON1c1ccccc1 (stereo not given)	.	.	.[12.7 µM]	.	.	.
O=C(NC(=S)Nc1ccc(N2CCCCC2)cc1)c1ccc2c(c1)OCCO2	?	.	?	10µM	.	?
O=C(Cn1c(NCCO)nc2ccccc21)N1CCN(Cc2ccccc2)CC1	.	.	.	.	.	.
Oc1cccc(/C=N/N2CCN(C3c4ccccc4-c4ccccc43)CC2)c1	?	.	?	?	.	40µM
C#CCSc1nncn1C(=O)/C=C/c1ccccc1	.	?	?	.	24µM	.
CC(=O)Nc1ccc(NC(=O)CCc2c(C)noc2C)cc1	.	/	?	.	.	.
O=C(CCCN1C(=O)S/C(=C\C=C\c2ccccc2)C1=O)Nc1ccc(C(=O)O)cc1	.	.	?	56.2µM	?	.
CN1CCCN(S(=O)(=O)c2ccc(O)c(C(=O)O)c2)CC1	.	.	79.4µM	.	.	.
CC(=O)c1cccc(NC(=O)C2C3C=CC(C3=C(c3ccccc3)c3ccccc3)C2C(=O)O)c1 (stereo not given)	.	.	50µM	?	34µM	?
CCc1nc2nc(C)cc(Nc3ccc(OC)cc3OC)n2n1	.	/	.	.	/	.
COC(=O)C1C(O)=C(C=NC2CCCCC2)C(=O)CC1(C)C (stereo not given)	.	.	.	.	.	.[11.4 µM]
C/C(=N\NC(=O)CNc1cccc(Cl)c1C)c1cccs1	.	.	/	.	.	.
CCc1ccc(CC(=S)N2CCOCC2)cc1	.	.	.	.	.	.
O=C(Nc1cccc(OC(F)(F)F)c1)[C@@H]1O[C@H](CO)[C@H](O)[C@H](O)[C@H]1O	/	/	/	/	.	/
COc1ccc(C2=NOC3(CC(=O)N(c4ccc(F)cc4)C3=O)C2)c(OC)c1 (stereo not given)	.	.	50µM	.	.	.
SMILES	HP1b binding inh	Sfp inh	G9a block	BAZ2B inh	PLK1 PBD block	JMJD2A Tudor
COc1ccccc1CCNC(=O)CN1C(=O)c2ccccc2S1(=O)=O	.	/	.	.	.	.
O=C(CNC(=O)c1ccccc1Cl)OC(C(=O)Nc1cc(C(F)(F)F)ccc1Cl)c1ccccc1 (stereo not given)	/	/	/	/	/	.
CCn1c(CC(=O)Nc2ccc(F)cc2)nnc1SCC(=O)N1CCOCC1	.	.	.	.	30µM	.
CC(C)C[C@@]12C(=O)N(c3cccc(Cl)c3)C(=O)N1[C@H](c1ccc(Br)cc1)[C@@H]1C(=O)N(C(C)(C)C)C(=O)[C@@H]12	.	/	.[12.7 µM]	.	.	.
O=C(O)Cc1ccc(C(=O)c2ccc(Cl)cc2Cl)s1	.	.	.	.	.	.
CCc1ccc(NC(=O)CC2C(=O)N(c3ccc(F)cc3)C(=O)N2Cc2ccc(F)cc2)cc1 (stereo not given)	.	/	.	.	/	.
COc1cc(OC)c(NC(=O)CCNC(=O)Cn2cnc3ccccc3c2=O)cc1Cl	.	.	.[2.33 µM]	.	13µM	.[11.4 µM]
Cc1ccccc1-c1cccc([C@@H]2C[C@H]3CN(Cc4cccnc4)C(=O)[C@]34CCCN24)c1	.	.	50µM	.	.	?
Cc1ccc(CCNC(=O)c2sc3nc4n(c(=O)c3c2C)CCC4)cc1	.	.	.	.	10.6µM	?
Cc1ccccc1-c1cc(C(=O)NCc2cccc(C(F)(F)F)c2)nn1CC1CC(c2cccc([N+](=O)[O-])c2)=NO1 (stereo not given)	.	/	.[2.33 µM]	.	.	.
COc1cccc2c(=S)c(CCC(C)=O)c(C)[nH]c12	?	.	1.6µM	.	?	10µM
CS(=O)(=O)c1ccc2nc(NC(=O)CN3CCN(Cc4ccccc4)CC3)sc2c1	.	.	12.6µM	.	.	?
COc1cccc2cc(C(=O)N3C(C)CCCC3C)c(=O)oc12 (stereo not given)	.	.	.	.	.	.
CCCCn1c(N)c(N(CCOC)C(=O)c2ccc(-c3ccc(Cl)cc3)o2)c(=O)[nH]c1=O	.	/	11µM	?	?	.
CCCC(=O)Nc1ncnc2c1ncn2[C@@H]1O[C@H]2COP(=O)(O)O[C@@H]2[C@@H]1OC(=O)CCC	/	.	.[21.5 µM]	/	/	/
CSc1ccccc1OCc1cc(C(=O)NCCC2=CCCCC2)no1	.	.	.	.	.	.
COc1ccc(NC(C)=[N+](C)CCNS(=O)(=O)c2ccc(Cl)cc2)cc1	?	70.8µM	?	56.2µM	.	25.1µM
CCCC[C@@H]1C[C@H]1C(NC(=O)c1cccs1)c1ccc(C(F)(F)F)cc1 (stereo not given in full)	/	.	/	/	/	/
CC(C)(S)[C@H](N)C(=O)O	/	.	/	/	/	/
CCn1ncc(C2=NOC(C(=O)NCc3ccc(OC)cc3)C2)c1C (stereo not given)	.	.	.[2.33 µM]	.	.	.
Cc1c(/C=N/NC(N)=O)c2ccccn2c1C(=O)c1ccncc1	.	.	44.7µM	.	.	?
CCc1nc2ccccc2n1CC(=O)N1CCN(Cc2ccccc2)CC1	.	.	.	.	21µM	.[11.4 µM]
Cc1ccc(C(=O)NCc2ccncc2)cc1S(=O)(=O)Nc1cccc(C)c1C	.	.	.	.	.	.
Cc1ccc2c(CC(=O)OCc3csc(C)n3)coc2c1	.	.	.	.	.	.
